SARS PLpro yeast = qHTS of Yeast-based Assay for SARS-CoV PLP | Potency, µM (highest dose often 32.9 µM), inactives show at the highest dose activity, positive = growth rescue, usual class: activators | hit rate 0.19% among 330,000 | AID 485353, 2010 | S. cerevisiae expressing SARS-CoV PLpro, growth rescue; calls by dose curve; note: 0% is about no effect; nearly all actives have a fitted effect of over 55% in size
Pf growth 96h = Primary qHTS for delayed death inhibitors of the malarial parasite plastid, 96 hour incubation; AID 504834, 2011; Potency, µM (series often up to 28.7 µM), for inactives: top-dose activity change, negative = inhibition, actives largely listed as inhibitors; P. falciparum luciferase reporter growth, 96 h; hit rate 6.9% among 320,000; note: % is set by controls: 0 for no effect and ±100 for the full control effect
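Delayed-death screen, second-generation endpoint: infected erythrocytes, 2% hematocrit, 0.05% parasitemia final; 96 hours at 37 C, 5% CO2; luciferase detection reagent; luminescence decrease equals reduced growth.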
Pf growth 48h = Primary qHTS for delayed death inhibitors of the malarial parasite plastid, 48 hour incubation. Potency, µM (highest dose often 28.7 µM), for the others: top-dose activity change, negative = inhibition, usual class: inhibitors. P. falciparum luciferase growth in erythrocytes, 48 h. AID 504832, 2011. hit rate 5.9% among 310,000; note: % is set by controls: 0 for no effect and ±100 for the full control effect
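Read-out is firefly luciferase luminescence from an integrated reporter in P. falciparum, so falling signal marks reduced parasite growth. Infected erythrocytes were at 2% hematocrit and 0.1% parasitemia (final) in Albumax-supplemented RPMI 1640.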
Sm TGR inh = qHTS Assay for the Inhibitors of Schistosoma Mansoni Peroxiredoxins. hit rate 3% among 360,000. Potency, µM (highest dose often 114 µM), inactives show top-dose activity change, negative = inhibition, usual class: inhibitors. AID 485364, 2010. Schistosoma mansoni thioredoxin glutathione reductase (TGR), Q962Y6. purified TGR, DTNB reduction, TNB absorbance 405 nm; note: % is set by controls: 0 for no effect and ±100 for the full control effect; nearly all actives have a fitted effect of over 60% in size
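First, TGR (20 nM dispensed) and NADPH were mixed with compound. Second, a 15 min room-temperature incubation followed. Third, further NADPH and then DTNB were added to start the reaction. Finally, TNB absorbance was monitored kinetically.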
An asterisk follows results filed as active; i = inactive; ? = inconclusive; . = no result shown. Rows were chosen to be rich in hits. Some 12% of all compounds tested hit in one or more screens of this group. Unless noted, calls come from the whole dose curve; as a rule, active = well fitted curve in the direction sought with a large enough effect; inconclusive = small, poorly fitted or top-dose-only effect, or another doubt; inactive = no such curve, though single readings can be large; an effect the other way counts as inactive or inconclusive. Potency is the fitted concentration of half-maximal effect.

SMILES | SARS PLpro yeast | Pf growth 96h | Pf growth 48h | Sm TGR inh
COC(=O)c1cnc(N2CCN(c3ccc(OC)cc3)CC2)c2ccccc12 | . | . | . | -4%
CCc1cc2c(=O)c(Oc3ccccc3F)c(C)oc2c(CN(C)C)c1O | 5% | 21% | 8.3µM* | 0%
COc1ccc(N2C(=O)CC(Cc3ccccc3)C2=O)cc1 (stereo not drawn) | 1% | 21% | 8% | 5%
COc1cccc(CCNC(=O)c2c(O)nc3cc(C)ccn3c2=O)c1 | . | . | . | -9%
COC(=O)CCC(=O)OC1(C)C(=O)C2=CN(CC(C)C)C(c3ccc(OC)cc3)=CC2=C(Br)C1=O (stereo not drawn) | -2% | 13µM* | ? | ?
CCc1ccc(Oc2nc3c(C)cccn3c(=O)c2/C=C(\C#N)c2nc3ccccc3s2)cc1 | . | . | . | 1%
CCc1c(C)nc2nncn2c1NCc1ccccc1 | . | . | . | -4%
CC(=O)Nc1cc(C(=O)N2CCN(C)CC2)ccc1S(=O)(=O)c1ccc(C)cc1 | -3% | -26% | . | 3%
COc1cccc2cc(C(=O)Nc3ccc(S(=O)(=O)NCC4CCCO4)cc3)c(=O)oc12 (stereo not drawn) | 1% | 60% | 2.1µM* | -5%
CC(=O)c1sc(NC(=O)c2cc(=O)c3ccccc3o2)nc1C | 0% | 107% | i | 3%
Cc1ccc(C)c(N2CCN(C(=O)CN3CCSc4ccc(S(=O)(=O)N(C)C)cc43)CC2)c1 | . | . | . | 0%
CC1=C(C#N)C(=O)NC(=O)/C1=C\c1ccc(-c2cc(C)c(C)cc2[N+](=O)[O-])o1 | -2% | 6% | 6% | 3.5µM*
O=C(O)CSc1cc(NS(=O)(=O)c2cccc([N+](=O)[O-])c2)c2ccccc2c1O | -6% | ? | 10µM* | 1.8µM*
CC(C)(C)C(=O)Oc1ccc(S(=O)(=O)Nc2ccccc2C(=O)NCC(=O)O)cc1 | . | 13µM* | -4% | .
CC(=O)c1ccccc1Oc1nc(CN2CCOCC2)nc2scc(-c3cccs3)c12 | 2% | . | ? | 45µM*
CC(C)NC(=O)CN(Cc1ccc(F)cc1)C(=O)CCC(=O)Nc1nccs1 | 2% | 10% | ? | -2%
COc1cc(/C=C/C(=O)Nc2nc3ccc(S(=O)(=O)N(C)C)cc3s2)cc(OC)c1OC | -1% | ? | -17% | -5%
C[C@]12CC[C@@H]3c4ccc(O)cc4CC[C@H]3[C@@H]1C[C@H](O)C2O (stereo partly drawn) | . | ? | -14% | .
O=C(CSc1nnc(CNC(=O)c2cccs2)o1)Nc1ccc(Br)cc1 | 3% | 13µM* | 7% | -4%
Cc1cccc(N2CCN(c3ccc(C(=O)O)cc3NC(=O)c3cccc(Cl)c3)CC2C)c1 (stereo not drawn) | . | . | . | 3%
Cc1ccc2oc(=O)n(CC(=O)OC(C)C)c2c1 | 6% | 10µM* | 0% | -7%
COc1ccc(OC)c(S(=O)(=O)Nc2ccc(Oc3ccccc3)cc2)c1 | 5% | 0% | -3% | 7%
Cc1ccc(-n2nc3c(=O)n(CC(=O)Nc4ccccc4F)nc(C)c3c2C)c(C)c1 | . | . | . | 3%
Cc1ccc(S(=O)(=O)Nc2ccc(Br)cc2/C=N/n2cnnc2)cc1 | -54% | 3.7µM* | 0% | 8%
CCOc1ccc(NC(=O)[C@@H]2CCCN2C(=O)c2cccs2)cc1S(=O)(=O)N1CCCCC1 | 17% | 9.3µM* | ? | 1%
SMILES | SARS PLpro yeast | Pf growth 96h | Pf growth 48h | Sm TGR inh
Cc1ccc2nc(/C(C#N)=C\c3cc(C)n(-c4cccc([N+](=O)[O-])c4)c3C)[nH]c2c1 | -3% | 3.3µM* | . | -13%
COCCCNc1oc(COc2ccc(Cl)cc2Cl)nc1C#N | -2% | 13µM* | . | 20µM*
COc1ccc(CNc2nccs2)cc1OC | 3% | 12µM* | 41% | 4%
CN(C)CC/C=C1\c2ccccc2COc2ccccc21 | -26% | ? | ? | 14µM*
Clc1ccc(CN2CCC(c3nc4ccc(Cl)cc4[nH]3)CC2)cc1 | 2% | ? | 10µM* | -26%
COc1cc(NC(=O)C2CCCN2S(=O)(=O)c2ccc3c(c2)CC(C)N3C(C)=O)cc(OC)c1 (stereo not drawn) | -2% | ? | -19% | -3%
CC1=C(C(=O)OC2CCCCCCC2)C(c2ccc(O)cc2)NC(=O)N1 (stereo not drawn) | 2% | -21% | . | ?
O=C(c1ccco1)C(O)c1ccco1 (stereo not drawn) | 0% | 28% | . | 20µM*
